In PubChem BioAssay AID489018 (Southern Research Specialized Biocontainment Screening …, 2010):
The whole screen tested about 2,300 compounds, of which about 350 (15%) were called active. No rule for the calls is given here. A selection follows. Measured potencies and affinities stand elsewhere.

Assay: HepG2 cell cytotoxicity, dose response, cytotoxicity control for non-replicating M. tuberculosis project (AID 489018);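 also: HepG2 human liver cells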
Conditions: series mostly up to 20 µM

Compound	outcome
CCc1ccc(NC(=O)C(=O)NNC(=O)COc2cccc(OC)c2)cc1	inactive
O=C(NNc1nc2cc3c(cc2s1)OCCO3)c1ccccc1	inactive
O=[N+]([O-])c1ccc(CNc2cccc(Cl)c2)s1	inactive
CC1=NN(C(=O)c2csc(C)c2C)C(O)(C(F)(F)F)C1 (stereo unspecified)	inactive
CCOCC(=O)Nc1nc2ccc(C)cc2s1	inactive
CCN(CC)CCSc1nnc2c3cc(C)ccc3n(Cc3ccccc3)c2n1	inactive
O=C(Nc1nc2ccccc2n1CCN1CCCC1)c1ccc(Cl)cc1	inactive
O=C(Nc1nc2ccccc2n1CCN1CCCC1)C1CCCCC1	inactive
Cc1cccc(NC(=O)COC(=O)CCc2c[nH]c3ccccc23)c1	inactive
O=C(COC(=O)c1ccccc1Cl)NCCC1=CCCCC1	inactive
O=c1cc2[nH]c3ccccc3c(=O)n2nc1-c1ccccc1	inactive
CC1CC(C)CN(C(=O)COC(=O)c2ccc([N+](=O)[O-])o2)C1 (stereo unspecified)	inactive
COc1ccc(CCCC(=O)NCc2ccccc2)cc1C	inactive
COc1ccc(S(=O)(=O)NCc2ccc3c(c2)cc(C)n3C)cc1	inactive
COC(=O)COc1ccc2c(-c3ccc(OC)cc3)cc(=O)oc2c1	inactive
C=C1CCC[C@]2(C)C[C@H]3OC(=O)C(CNC(C)CCCC(C)C)[C@H]3CC12 (stereo partly specified)	inactive
O=C(Oc1ccccc1Cl)c1ccc2c(=O)n3c(nc2c1)CCC3	inactive
CC(/C=C/c1cccc([N+](=O)[O-])c1)=N\NC(=O)c1ccncc1	inactive
COC(=O)COc1cccc(/C=N/NC(=O)CCSc2ccccc2)c1	inactive
O=C(N/N=C/c1ccc[nH]1)c1ccc2c(c1)OCO2	inactive
O=C(N/N=C\c1ccccc1OCc1ccccc1)c1ccco1	inactive
Cc1occc1C(=O)N/N=C/c1ccc[nH]1	inactive
C/C(=N\NC(=O)c1cccs1)c1ccc2c(c1)OCO2	inactive
CC(/C=C/c1ccccc1)=N\NC(=O)c1ccc2c(c1)OCCO2	inactive

Compound	outcome
Cc1occc1C(=O)N/N=C/C(Br)=C\c1ccccc1	inactive
C/C(Cn1nnc([N+](=O)[O-])n1)=N\NC(=O)c1ccncc1	inactive
COC(=O)CN(C#N)c1nc(SC)nc(N(C)C)n1	inactive
O=C1CCC/C(=N/Nc2ccc(Cl)cc2)C1	inactive
CCOCCOC(=O)c1ccc(NC(=O)C2COc3ccccc3O2)cc1 (stereo unspecified)	inactive
Cc1cc(Cl)ccc1OC(C)C(=O)Nc1ccc([N+](=O)[O-])cn1 (stereo unspecified)	inactive
Cc1ccc(C)c(NC(=O)c2cc([N+](=O)[O-])cc([N+](=O)[O-])c2)c1	inactive
O=C(CCc1ccc(Oc2cc([N+](=O)[O-])cc([N+](=O)[O-])c2)cc1)N1CCCCC1	inactive
Cc1cc(C)n(C(=O)c2ccc([N+](=O)[O-])cc2[N+](=O)[O-])n1	inactive
Cc1ccccc1-n1ncc2c([N+](=O)[O-])cc([N+](=O)[O-])cc21	inactive
N/C(=N/OC(=O)c1ccccc1Cl)c1ncc([N+](=O)[O-])s1	inactive
COc1ccc(OC)c(NC(=O)C(=O)NNC(=O)C23CC4CC(CC(C4)C2)C3)c1	inactive
Brc1ccc(-c2ccc(CNCc3ccccn3)o2)cc1	inactive
Cc1ccc2[nH]c3c(c2c1)CCCC3NCCO (stereo unspecified)	inactive
Cc1ccc2c(c1)c1c3n2CCN=C3CCC1	inactive
O=C(COc1cccc2ccccc12)Nc1nc2ccccc2[nH]1	inactive
O=C(OCC(=O)N1CCC(c2ccccc2)=N1)c1ccc([N+](=O)[O-])s1	inactive
Cc1ccc(C(=O)NNC(=S)NC(=O)c2ccc(Cl)cc2)cc1	inactive
Cc1cc(Br)ccc1OCCCCN1CCC(C)CC1	inactive
CCCCCOc1ccc(CSC2=NCCN2)cc1[N+](=O)[O-]	inactive
CCOC(=O)CCNC(=O)c1ccc2nc(C3CCCCC3)oc2c1	inactive
CCOc1ccc(/C=N/OCC(=O)Nc2ccc3c(c2)OCO3)cc1	inactive
O=C(Cn1cc([N+](=O)[O-])nc1[N+](=O)[O-])N1CCN(c2ccccc2)CC1	inactive
CC1=NN(C(=O)c2ccc(Cn3nc(C)c(Br)c3C)cc2)C(O)(C(F)(F)F)C1 (stereo unspecified)	inactive

Compound	outcome
O=C(c1ccccc1[N+](=O)[O-])N1N=C(c2ccccc2)CC1(O)C(F)(F)F (stereo unspecified)	inactive
Cc1ccc(OC(=O)c2ccc(Br)o2)cc1	inactive
O=C1NCC(O)=C1C=Nc1ccccc1O	inactive
COc1cccc(NC(=O)c2ccc(Cn3cc([N+](=O)[O-])cn3)o2)c1	inactive
CCc1cccc(OCCCn2ccnc2)c1	inactive
CCOc1ccc(OCC(=O)Nc2ccc(OC)cc2)cc1	inactive
Cc1ccc(-c2noc(CCC(=O)Nc3cccc(C#N)c3)n2)cc1	inactive
Cn1cccc1/C=C1/C(=O)NC(=S)N(Cc2ccc(F)cc2)C1=O	inactive
CCN1/C(=C(\O)c2ccccc2)C(=O)c2ccccc2S1(=O)=O	inactive
Cc1cc(NC(=O)c2ccccc2F)n(-c2nc3ccccc3[nH]2)n1	inactive
Cc1cc(Nc2ccccc2)n(-c2nc3ccccc3[nH]2)n1	inactive
Cc1ccc(C(=O)N/N=C\c2ccc(-c3ccc(Cl)cc3)o2)cn1	inactive
CCN1CSC(=S)N(Cc2ccc(OC)cc2)C1	inactive
COc1cc(/C=N/N(C)C)ccc1OC(=O)c1cccs1	inactive
Cc1ccn2c(NC3CCCC3)c(-c3ccccn3)nc2c1	inactive
O=C(CC1CCCCC1)NCc1ccccc1	inactive
Cc1ccc(C(=O)Nc2nnc(-c3ccncc3)o2)cc1	inactive
Cc1cccc(C(=O)Nc2nnc(-c3cccnc3)o2)c1	inactive
O=C(Nc1nnc(-c2ccc(F)cc2)o1)c1cc(Cl)sc1Cl	inactive
O=C(Nc1nnc(-c2ccc(Cl)cc2)o1)c1ccccc1Br	inactive
COc1cccc(C(=O)Nc2nnc(-c3ccc(F)cc3)o2)c1	inactive
COc1cccc(C(=O)OCC(=O)Nc2nnc(-c3ccccc3)o2)c1	inactive
COc1ccc(C(=O)Nc2nnc(-c3ccccc3)o2)cc1OC	inactive
COc1cccc(-c2nnc(NC(=O)c3cccc(F)c3)o2)c1	inactive

Compound	outcome
O=C1c2cccc3c([N+](=O)[O-])ccc(c23)C(=O)N1c1ccc(Cl)cn1	inactive
Cc1ccc(OCCCCn2ccnc2)c(Cl)c1	inactive
O=C(CCNc1cccc(Cl)c1)c1ccco1	inactive
CSc1ccccc1NC(=O)c1cc(C(C)C)on1	inactive
COc1ccc(/C=C2\COc3ccccc3C2=O)cc1OC	inactive
COc1cccc(C(=O)OCC(=O)c2ccc(Br)s2)c1OC	inactive
CCCCOC(=O)Cn1c(-c2ccccc2)nc2ccccc2c1=O	inactive
O=C(Nc1nnc(-c2ccccc2Cl)o1)c1ccco1	inactive
O=C(Nc1nnc(-c2ccc(Cl)cc2)o1)c1cccc(N2C(=O)CCC2=O)c1	inactive
O=C(Nc1ccc(S(=O)(=O)N2CCOCC2)cc1)c1ccc([N+](=O)[O-])s1	inactive
COc1ccc(-c2nnc(NC(=O)C3=COCCO3)o2)cc1	inactive
O=C(Nc1nnc(-c2ccccc2Cl)o1)c1cccnc1	inactive
COc1ccc(C(=O)Nc2nnc(C3=COCCO3)o2)cc1	inactive
O=C(N/N=C/c1cc([N+](=O)[O-])ccc1O)C12CC3CC(CC(C3)C1)C2	inactive
CCN1CCN(c2ccc(S(=O)(=O)N3CCCCC3)cc2NC(=O)c2ccc([N+](=O)[O-])o2)CC1	inactive
O=C(OCc1cccc(F)c1)c1ccc2c(=O)n3c(nc2c1)CCC3	inactive
CN(C)CC/C=C1/c2ccc(F)cc2Sc2ccc(Cl)cc21	inactive
O=[N+]([O-])c1cc(-c2nc(-c3ccncc3)no2)cc([N+](=O)[O-])c1	inactive
O=c1c2cc(Cl)ccc2oc2nc3n(c(=O)c12)CCCS3	inactive
CC(=O)CC1(OC(C)=O)C(=O)N(C)c2ccccc21 (stereo unspecified)	inactive
O=C(Oc1cccc2cccnc12)c1ccc2c(c1)OCCO2	inactive
COc1cc(NC(=O)N2CCOCC2)cc(OC)c1	inactive
COc1cc(OC)cc(OC(=O)c2ccc3c(=O)n4c(nc3c2)CCC4)c1	inactive
Oc1ccc(F)c2cccnc12	inactive

Compound	outcome
O=C(Oc1cccc2cccnc12)c1cccc([N+](=O)[O-])c1	inactive
O=C(CCN1CCOCC1)c1ccc(Cl)cc1	inactive
COc1ccc(/C=N/NC(=O)c2ccncc2)cc1CN1CCOCC1	inactive
O=C(Oc1cccc2cccnc12)c1cccc(-n2cnnn2)c1	inactive
CCc1ccc(N2NC(=O)/C(=C/C=C/c3ccco3)C2=O)cc1	inactive
Cc1ccccc1OCCCCc1c(C)n[nH]c1C	inactive
COc1ccc(C(=O)COC(=O)c2ccc(Cl)nc2)c(OC)c1	inactive
COc1ccc(N2C(=O)NC(=O)/C(=C/c3ccc([N+](=O)[O-])s3)C2=O)cc1	inactive
CCc1ccc(Cc2cnc(NC(=O)C3=NCCN3)s2)cc1	inactive
CCCCNC(=O)Cc1ccc(C)cc1	inactive
COc1cccc2[nH]c3c(Cl)ncnc3c12	inactive
Cc1ccc(C(=O)Oc2cccc(-n3cnnn3)c2)cc1	inactive
O=C(COc1c(Br)cc(Br)c2cccnc12)N1CCCCC1	inactive
CCOC(=O)C1(CCc2ccccc2)CCN(Cc2ccccn2)CC1	inactive
O=C(OCC(=O)N1CCN(c2ccccc2)CC1)c1cnc(Cl)c(Cl)c1	inactive
Cc1[nH]n2c(=O)c3c(nc2c1-c1ccccc1)CCCC3	inactive
O=C(Nc1nc2ccccc2[nH]1)c1cccc([N+](=O)[O-])c1	inactive
Cc1cc(C)n2[nH]c(=O)c(N=Nc3cccc(C(F)(F)F)c3)c2n1	inactive
CCOC(=O)c1ccc(-c2ccc(C(=O)Nc3cccnc3)o2)cc1	inactive
Cc1cccc(C)c1NC(=O)COC(=O)CCc1c[nH]c2ccccc12	inactive
